CYP2C19 inh: inhibitors of human CYP2C19 | CYP2C19 Supersomes, luciferin-H EGE luminescence, 30 min | inhibition, % at 5 µM | 96,000 tested, 21% active | AID 778;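 active means CYP2C19 inhibition above a set limit at 5 µM in the primary screen, cut at about 50% in these data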;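 further: plate controls were negative control wells for no effect and 2.5 mM tranylcypromine positive control for full effect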
CYP2C9 inh: inhibitors of human CYP2C9. P11712. CYP2C9 Supersomes, luciferin-H conversion, luminescence. inhibition, % at 5 µM. 96,000 tested, 20% active;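 active means blocking of liver enzyme CYP2C9 beyond about 50% at 5 µM, limit read from the data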
Target sequence (P11712 whole entry, looked up): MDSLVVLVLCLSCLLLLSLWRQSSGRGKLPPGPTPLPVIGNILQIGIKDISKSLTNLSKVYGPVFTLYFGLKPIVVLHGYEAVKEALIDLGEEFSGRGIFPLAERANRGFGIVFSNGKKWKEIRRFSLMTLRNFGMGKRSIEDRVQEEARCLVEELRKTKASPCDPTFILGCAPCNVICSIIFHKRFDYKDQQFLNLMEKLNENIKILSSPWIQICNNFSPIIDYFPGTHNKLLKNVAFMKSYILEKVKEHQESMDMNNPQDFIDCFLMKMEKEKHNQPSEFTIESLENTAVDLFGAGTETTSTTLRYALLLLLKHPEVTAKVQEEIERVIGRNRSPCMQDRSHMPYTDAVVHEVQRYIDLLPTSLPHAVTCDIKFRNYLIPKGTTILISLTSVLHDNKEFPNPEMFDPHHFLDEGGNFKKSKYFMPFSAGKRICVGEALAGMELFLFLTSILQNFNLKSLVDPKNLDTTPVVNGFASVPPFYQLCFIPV
Cav3 T inh: blocks human Cav3.2 T-type calcium channel; O95180; 100,000 tested, 4% active; Cav3.2-expressing cells, Fluo-4 calcium fluorescence FDSS; hits give low values; B-score at 10 µM; AID 449739;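 active means single-dose well whose peak fluorescence ratio is a statistical outlier from its plate by either plate-standardised score or position-corrected B-score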
CYP2C9 activ: CYP2C9 (human) activation; P11712; recombinant CYP2C9, luciferin-H conversion, luminescence; hits give high values; factor 1 = untreated enzyme, 0 = blocked; activation factor at 5 µM; 96,000 tested, 1.4% active;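 active means activation factor of 2 or more for CYP2C9 at a 5 µM dose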;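 further: 0 = sulfaphenazole-blocked wells and 1 = vehicle-only wells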
CYP2C19 activ: cytochrome P450 2C19 (human) activation. activation factor at 5 µM. P33261. recombinant CYP2C19, luciferin-H EGE luminescence; hits give high values; 0 = fully inhibited enzyme, 1 = untreated enzyme. 96,000 tested, under 10 active. AID 1025;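 active means activation factor of at least 2 at 5 µM in the primary screen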;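 further: 0 = wells with 2.5 mM tranylcypromine and 1 = vehicle-only wells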
* hit, by the source's call. Most compounds without a hit are left out; they make up all but 27% or so of the library.

Results for CC(C)(C)NC(=O)C12CCC(C)(c3nc4ccccc4nc31)C2(C)C (stereo unspecified) ?
CYP2C19 inh: 22.5; CYP2C9 inh: 18.6; Cav3 T inh: -1.46; CYP2C9 activ: 0.8; CYP2C19 activ: 0.8

How did COC(=O)C1=C(N)Oc2cc(C)[nH]c(=O)c2C1c1cccnc1 (stereo unspecified) do in these assays?
CYP2C19 inh: 15.9; CYP2C9 inh: 12.3; Cav3 T inh: 0.195; CYP2C9 activ: 0.9; CYP2C19 activ: 0.8

How did Cc1sc2nc3n(c(=O)c2c1C)NC(=O)CC3 do in these assays?
Cav3 T inh: 0.674

Results for COc1ccc(-c2ccnc3nc(Sc4ncc(C(F)(F)F)cc4Cl)nn23)cc1 ?
CYP2C19 inh: 29.6; CYP2C9 inh: 51.6*; Cav3 T inh: -2.17; CYP2C9 activ: 0.5; CYP2C19 activ: 0.7

Results for Cn1ccnc1-c1nnn(-c2ccc(Cl)c(Cl)c2)n1 ?
Cav3 T inh: 0.284

What do the screens show for `Cc1nc(CN2CCN(C(=O)c3ccc(C(C)(C)C)cc3)CC2)cs1`?
CYP2C19 inh: 39.3; CYP2C9 inh: 49.6; Cav3 T inh: 0.324; CYP2C9 activ: 0.5; CYP2C19 activ: 0.6

How did CC1(C)CC(=O)c2cnc(NC(=O)C3CCCC3)nc2C1 do in these assays?
CYP2C19 inh: 27.3; CYP2C9 inh: 38.1; Cav3 T inh: 0.958; CYP2C9 activ: 0.6; CYP2C19 activ: 0.7

What do the screens show for `Cc1nc(CSc2ccc(Cl)cc2)cc(N2CCOCC2)n1`?
CYP2C19 inh: 94.3*; CYP2C9 inh: 12.2; Cav3 T inh: -0.406; CYP2C9 activ: 0.9; CYP2C19 activ: 0.1

How did COC(=O)[C@@H]1C[C@@]2(O)[C@H](O)[C@H](O)[C@H](O)C[C@H]2N1CC1CC1 do in these assays?
Cav3 T inh: 0.107

Results for C/C(N)=C(/C#N)C(=O)COC(=O)c1cc(S(=O)(=O)N2CCCCC2)ccc1C ?
CYP2C19 inh: 51.1*; CYP2C9 inh: 19.6; CYP2C9 activ: 0.8; CYP2C19 activ: 0.5

Results for COCCn1nnnc1C(c1ccc(C(F)(F)F)cc1)N1CCOCC1 (stereo unspecified) ?
CYP2C19 inh: 26.6; CYP2C9 inh: 12.6; Cav3 T inh: -0.888; CYP2C9 activ: 0.9; CYP2C19 activ: 0.7

What do the screens show for `COc1cccc(C(=O)N2CCN(Cc3ccccc3C(F)(F)F)CC2)c1`?
CYP2C19 inh: 95.0*; CYP2C9 inh: 37.2; Cav3 T inh: -1.57; CYP2C9 activ: 0.6; CYP2C19 activ: 0.1

Results for Cc1ccc(-n2nc3c(c2NC(=O)c2ccc(S(=O)(=O)N4CCOCC4)cc2)CSC3)c(C)c1 ?
CYP2C19 inh: 13.2; CYP2C9 inh: 67.3*; Cav3 T inh: -3.5; CYP2C9 activ: 0.3; CYP2C19 activ: 0.9

What do the screens show for `CCCCC(=O)Nc1sc2c(c1C(N)=O)CCC2`?
CYP2C19 inh: 46.9; CYP2C9 inh: 77.4*; Cav3 T inh: 0.911; CYP2C9 activ: 0.2; CYP2C19 activ: 0.5

How did c1ccc(CN(Cc2cccs2)C(c2cccs2)c2nnnn2C2CCCC2)cc1 (stereo unspecified) do in these assays?
CYP2C19 inh: 32.5; CYP2C9 inh: 41.2; Cav3 T inh: -4.66; CYP2C9 activ: 0.6; CYP2C19 activ: 0.7

What do the screens show for `CCc1nc2ccccc2c(C(=O)OCC(=O)Nc2ccc(S(=O)(=O)N3CCOCC3)cc2)c1C`?
CYP2C19 inh: -1.9; CYP2C9 inh: 54.0*; Cav3 T inh: -0.322; CYP2C9 activ: 0.5; CYP2C19 activ: 1

What do the screens show for `Cc1cc(NC(=O)C2CC=CCC2C(=O)O)no1` (stereo unspecified)?
CYP2C19 inh: -24.5; CYP2C9 inh: -24.5; Cav3 T inh: 0.717; CYP2C9 activ: 1.2; CYP2C19 activ: 1.2

What do the screens show for `CCOC(=O)C1CCCN(C(=O)c2cn(C)c(=O)c3cc(OC)c(OC)cc23)C1` (stereo unspecified)?
Cav3 T inh: 1.33

What do the screens show for `COc1ccccc1-c1cn(S(=O)(=O)c2ccc(F)cc2)nc1N`?
CYP2C19 inh: 96.7*; CYP2C9 inh: 86.1*; Cav3 T inh: -2.37; CYP2C9 activ: 0.1; CYP2C19 activ: 0

Results for Fc1ccccc1Cn1nnc2c(NCCc3ccccn3)ncnc21 ?
CYP2C19 inh: 34.3; CYP2C9 inh: 2.4; Cav3 T inh: -0.116; CYP2C9 activ: 1; CYP2C19 activ: 0.7

What do the screens show for `O=C(NCCc1ccccc1)c1ccc([N+](=O)[O-])cc1`?
CYP2C19 inh: 48.0; CYP2C9 inh: -16.2; CYP2C9 activ: 1.2; CYP2C19 activ: 0.5

What do the screens show for `CC(=O)CC(C)(C)n1nnc(-c2ccccc2)n1`?
CYP2C19 inh: 62.5*; CYP2C9 inh: 12.3; Cav3 T inh: -0.068; CYP2C9 activ: 0.9; CYP2C19 activ: 0.4

How did CN(C)CCCNS(=O)(=O)c1ccc(N2CCC(c3ccc(Cl)cc3)=N2)cc1 do in these assays?
CYP2C19 inh: 14.4; CYP2C9 inh: 16.4; Cav3 T inh: 2.06; CYP2C9 activ: 0.8; CYP2C19 activ: 0.9

What do the screens show for `Cc1ccc(C(=O)Nc2ccc(S(=O)(=O)NCc3ccco3)cc2)cc1`?
CYP2C19 inh: 21.7; CYP2C9 inh: 26.1; Cav3 T inh: -0.377; CYP2C9 activ: 0.7; CYP2C19 activ: 0.8

What do the screens show for `CC(C)(C)N1CC(COc2ccccc2)OC1=O` (stereo unspecified)?
CYP2C19 inh: 71.1*; CYP2C9 inh: 19.2; Cav3 T inh: -0.559; CYP2C9 activ: 0.8; CYP2C19 activ: 0.3

Results for Cc1cc(N(C)C)c(C#N)c(NCc2ccccc2)n1 ?
CYP2C19 inh: 33.9; CYP2C9 inh: 36.3; Cav3 T inh: -0.131; CYP2C9 activ: 0.6; CYP2C19 activ: 0.7

What do the screens show for `COc1ccc(CCNC(=S)NC(=O)c2ccccc2)cc1OC`?
CYP2C19 inh: 60.9*; CYP2C9 inh: 28.1; Cav3 T inh: -1.39; CYP2C9 activ: 0.7; CYP2C19 activ: 0.4

How did COc1ccc(N2CCN(C(=O)CSc3nnc4c5cc(C)ccc5n(C)c4n3)CC2)cc1 do in these assays?
CYP2C19 inh: 80.6*; CYP2C9 inh: 55.9*; Cav3 T inh: 0.0857; CYP2C9 activ: 0.4; CYP2C19 activ: 0.2

How did COc1ccc2cc3[n+](cc2c1OC)CCc1cc2c(cc1-3)OCO2 do in these assays?
Cav3 T inh: 1.36

How did COc1cc(C(C(=O)NC2CCCCC2)N(Cc2cccs2)C(=O)Cc2c[nH]c3ccccc23)cc(OC)c1OC (stereo unspecified) do in these assays?
CYP2C19 inh: 73.4*; CYP2C9 inh: 57.5*; Cav3 T inh: -6.46*; CYP2C9 activ: 0.4; CYP2C19 activ: 0.3

What do the screens show for `CC(=O)c1ccc(OCCCN2CCCCC2)cc1`?
CYP2C19 inh: 66.3*; CYP2C9 inh: 68.7*; Cav3 T inh: 0.192; CYP2C9 activ: 0.3; CYP2C19 activ: 0.3

How did COC(=O)CCC(=O)N1CCc2cc(S(=O)(=O)N3CCN(c4ccccc4Cl)CC3)ccc21 do in these assays?
CYP2C19 inh: 32.5; CYP2C9 inh: 59.0*; Cav3 T inh: -0.196; CYP2C9 activ: 0.4; CYP2C19 activ: 0.7

What do the screens show for `COc1ccc(NC(=O)CCc2nc(-c3ccc(C)cc3)no2)cc1Cl`?
CYP2C19 inh: 11.5; CYP2C9 inh: 11.1; Cav3 T inh: -0.775; CYP2C9 activ: 0.9; CYP2C19 activ: 0.9

What do the screens show for `Cc1nnc(NC(=O)c2ccc3c(c2)C(=O)N(CCC(C)C)C3=O)s1`?
CYP2C19 inh: 3.2; CYP2C9 inh: 8.8; Cav3 T inh: 1.46; CYP2C9 activ: 0.9; CYP2C19 activ: 1

What do the screens show for `CC(C)c1ccc(CN2CCC(C(=O)NCc3cccnc3)CC2)cc1`?
CYP2C19 inh: 2.6; CYP2C9 inh: 18.6; Cav3 T inh: 0.774; CYP2C9 activ: 0.8; CYP2C19 activ: 1

What do the screens show for `O=C(NCCc1ccccc1)c1cccs1`?
CYP2C19 inh: 53.1*; CYP2C9 inh: 4.7; Cav3 T inh: 0.308; CYP2C9 activ: 1; CYP2C19 activ: 0.5
